# Measured values published in PubChem BioAssay.
# Active and inactive are the calls of the source. Unless noted, how the calls were made is not given here.
# Legend:
# [1] = A549 cell viability effects, profiling panel, calcein-AM fluorescence, 48 h, basal (AID 1162); settings: higher = more signal; further: test concentration not given here
# [2] = adipocyte viability effects, profiling panel, cell-based, 3T3-L1 adipocytes, calcein-AM fluorescence, 48 h, basal (AID 1163); settings: 3T3-L1 adipocytes viability, higher = more signal; further: test concentration not given here
# [3] = HepG2 cell viability effects, profiling panel, calcein-AM fluorescence, 48 h, basal (AID 1164); settings: higher = more signal; further: test concentration not given here
# [4] = MM1S cell viability effects, profiling panel, calcein-AM fluorescence, 48 h, basal (AID 1165); settings: higher = more signal;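 further: viability of MM1S multiple myeloma cells under basal unstimulated conditions; test concentration not given here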
# [5] = basal RPMI8226 viability, no added stimulus, profiling panel, cell-based, calcein-AM fluorescence, 48 h, PK04 Diversity Set (AID 1166); settings: RPMI8226 myeloma viability, higher = more signal;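 further: cells grown under basal conditions without added stimulus; test concentration not given here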
# [6] = basal HepG2 mitochondrial membrane potential changes, profiling panel, cell-based, JC-1 fluorescence, 24 h, 100 nL compound (AID 1167); settings: higher = more signal; further: test concentration not given here
# [7] = basal 3T3-L1 adipocyte mitochondrial potential changes, profiling panel, cell-based, JC-1 fluorescence, 3T3-L1 adipocytes, 24 h, 100 nL compound (AID 1168); settings: JC-1 mitochondrial fluorescence, higher = more signal, called active from +8 up or from −8 down; further: test concentration not given here
# [8] = basal RPMI8226 mitochondrial membrane potential changes, profiling panel, cell-based, JC-1 fluorescence, 24 h, 100 nL compound (AID 1169); settings: RPMI8226 myeloma, JC-1 mitochondrial potential fluorescence, higher = more signal; further: test concentration not given here
# [9] = basal MM1S mitochondrial membrane potential changes, profiling panel, cell-based, JC-1 fluorescence, 24 h, 100 nL compound (AID 1170); settings: higher = more signal; further: test concentration not given here
# [10] = A549 lung cancer cell viability effects, profiling panel, resazurin fluorescence, 24 h, PK04 Diversity Set (AID 1171); settings: higher = more signal, called active from +8 up or from −8 down; further: test concentration not given here
# [11] = HepG2 liver cancer cell viability effects, profiling panel, resazurin fluorescence, 24 h, PK04 Diversity Set (AID 1172); settings: higher = more signal; further: test concentration not given here
# [12] = basal S. cerevisiae growth modulation, no modifier, primary screen, OD600, strain BY4716, 24 h, basal condition (AID 1173); settings: OD600, 24 h, higher = more signal, called active from +8 up or from −8 down
# [13] = MM1S myeloma cell viability, profiling panel, resazurin fluorescence, basal, 24 h, PK04 Diversity Set (AID 1174); settings: higher = more signal, called active from +8 up or from −8 down;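 further: MM1S multiple myeloma cell line; test concentration not given here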
# [14] = biological target: Dihydroorotate dehydrogenase (quinone), mitochondrial (Plasmodium falciparum (isolate 3D7)) (UniProt Q08210); assay: PfDHODH enzyme inhibitors, primary screen, biochemical, C-terminal His tag, absorbance 600 nm (AID 1175); settings: DCIP absorbance 600 nm, higher = more signal, called active from +8 up or from −8 down;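 further: recombinant parasite enzyme with a five histidine tag at its C terminus; test concentration not given here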
# [15] = P. aeruginosa biofilm formation inhibitors, primary screen, strain PAO1, LB-PBS medium, absorbance 600 nm (AID 1176); further: test concentration not given here; settings: P. aeruginosa PAO1 growth/biofilm, A600, 12 h; higher = more signal
# [16] = S. cerevisiae RM11-1a growth modifiers, primary screen, strain RM11-1a, OD600, basal, 24 h (AID 1177); settings: OD600, 24 h, higher = more signal, called active from +8 up or from −8 down;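 further: cultures grown under basal conditions with no added stressor; test concentration not given here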
# [17] = E. coli acrAB mutant growth effects, primary screen, E. coli filamentation inducers, strain DRC39, OD650, 24 h (AID 1178); settings: higher = more signal, called active from +8 up or from −8 down;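 further: growth measured as culture turbidity by optical density at 650 nm; test concentration not given here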
# [18] = E. coli acrAB mutant growth effects, primary screen, E. coli filamentation inducers, strain DRC39, OD650, 48 h (AID 1179);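 further: screen aims at cell division blockers that make cells filament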; settings: E. coli DRC39 delta-acrAB growth, higher = more signal, called active from +8 up or from −8 down
# [19] = RPMI8226 myeloma cell viability, profiling panel, resazurin fluorescence, basal, 24 h, PK04 Diversity Set (AID 1180); settings: higher = more signal;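 further: RPMI8826 multiple myeloma cell line at 5000 cells per well; test concentration not given here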
# [20] = biological target: E3 ubiquitin-protein ligase XIAP (Homo sapiens) (UniProt P98170); assay: XIAP binders, primary screen, biophysical, small-molecule microarray, fluorescence 635 nm (AID 1181); settings: small-molecule microarray binding, higher = more signal;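 further: score merges 667 nm emission and signal to noise over triplicate slides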
# Sequence of E3 ubiquitin-protein ligase XIAP (Homo sapiens) (P98170 whole entry, looked up): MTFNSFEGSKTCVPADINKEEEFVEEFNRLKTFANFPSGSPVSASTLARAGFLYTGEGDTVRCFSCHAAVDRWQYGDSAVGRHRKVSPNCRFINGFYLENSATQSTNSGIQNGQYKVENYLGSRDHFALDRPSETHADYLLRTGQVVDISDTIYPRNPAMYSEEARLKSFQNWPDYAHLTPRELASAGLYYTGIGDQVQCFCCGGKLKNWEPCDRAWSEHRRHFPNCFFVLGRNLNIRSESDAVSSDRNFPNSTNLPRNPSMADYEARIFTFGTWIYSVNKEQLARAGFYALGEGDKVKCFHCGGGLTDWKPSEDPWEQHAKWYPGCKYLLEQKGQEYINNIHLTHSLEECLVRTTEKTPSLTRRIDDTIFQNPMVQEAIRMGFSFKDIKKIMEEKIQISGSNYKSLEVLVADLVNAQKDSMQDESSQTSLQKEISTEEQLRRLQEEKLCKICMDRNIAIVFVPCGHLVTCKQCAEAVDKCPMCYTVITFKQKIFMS
# Sequence of Dihydroorotate dehydrogenase (quinone), mitochondrial (Plasmodium falciparum (isolate 3D7)) (Q08210 whole entry, looked up): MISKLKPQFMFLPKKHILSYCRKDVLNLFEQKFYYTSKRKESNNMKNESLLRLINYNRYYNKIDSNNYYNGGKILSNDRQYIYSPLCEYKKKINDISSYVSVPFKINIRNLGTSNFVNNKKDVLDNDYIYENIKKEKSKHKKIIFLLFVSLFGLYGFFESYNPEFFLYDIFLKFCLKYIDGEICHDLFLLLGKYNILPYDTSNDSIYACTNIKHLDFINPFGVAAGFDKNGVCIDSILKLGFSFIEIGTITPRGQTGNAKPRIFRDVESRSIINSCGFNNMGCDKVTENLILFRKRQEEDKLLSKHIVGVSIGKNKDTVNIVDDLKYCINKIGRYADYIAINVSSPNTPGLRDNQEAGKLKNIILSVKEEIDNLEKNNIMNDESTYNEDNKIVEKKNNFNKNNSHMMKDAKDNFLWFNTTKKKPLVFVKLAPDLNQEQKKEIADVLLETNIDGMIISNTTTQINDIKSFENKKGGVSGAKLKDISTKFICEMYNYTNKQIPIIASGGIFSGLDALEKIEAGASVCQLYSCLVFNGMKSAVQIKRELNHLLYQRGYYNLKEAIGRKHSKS
SMILES,z-score [1],z-score [2],z-score [3],z-score [4],z-score [5],z-score [6],z-score [7],z-score [8],z-score [9],z-score [10],z-score [11],z-score [12],z-score [13],composite z-score [14],z-score [15],z-score [16],z-score [17],z-score [18],z-score [19],composite z-score [20]
N#Cc1ccc(NN2C(C(O)CCc3ccccc3)C=CC3C(=O)N(c4ccccc4)C(=O)C32)cc1 (stereo not given),0.422,-0.191,1.18,0.197,-0.0961,-0.256,-0.0951 (inactive),0.245,0.419,0.197 (inactive),-0.618,-0.333 (inactive),-0.611 (inactive),-2.09 (inactive),1.01 (inactive),-1.97 (inactive),0.143 (inactive),0.7 (inactive),-0.152,-0.127
C#CCNC(/C=C/c1ccccc1)CO (stereo not given),-0.165,-0.239,-0.624,-0.295,-0.987,-1.02,0.308 (inactive),0.38,-0.323,0.234 (inactive),-0.316,0.668 (inactive),-0.498 (inactive),0.657 (inactive),0.449 (inactive),1.62 (inactive),0.238 (inactive),0.188 (inactive),-0.153,0.0338
COCCCNC(=O)[C@@]1(c2ccc([N+](=O)[O-])cc2)CC(=O)N(C2CCCCC2)[C@@H]1c1ccc(CO)cc1,0.286,0.0134,0.366,-0.214,-0.0968,0.437,-0.605 (inactive),0.00327,0.509,0.902 (inactive),0.172,-0.27 (inactive),0.337 (inactive),-0.0394 (inactive),0.814 (inactive),-0.491 (inactive),-0.131 (inactive),-0.346 (inactive),0.946,0.147
Cc1ccc(S[C@]2(C(=O)O)CC(=O)N(Cc3cc(C(F)(F)F)cc(C(F)(F)F)c3)[C@@H]2c2ccc(CO)cc2I)cc1,0.673,0.429,0.324,-3,-2.22,-0.338,-0.459 (inactive),-0.325,-1.36,0.288 (inactive),-0.101,-3.06 (inactive),-2.57 (inactive),0.0643 (inactive),-0.481 (inactive),0.555 (inactive),0.0907 (inactive),-0.0983 (inactive),-1.47,-0.136
O=C1O[C@H](c2ccccc2)[C@H](c2ccccc2)N2[C@H]1[C@@H](C(=O)NC[C@H](O)c1ccccc1)[C@]1(C(=O)Nc3ccc(C#CC4(O)CCCCCC4)cc31)[C@H]2c1ccc(OCCO)cc1,-1.2,0.694,0.643,-1.29,-0.587,-1.32,1.78 (inactive),-0.842,-0.469,0.132 (inactive),-0.148,0.359 (inactive),-0.15 (inactive),-1.82 (inactive),1.9 (inactive),1.68 (inactive),1.66 (inactive),0.855 (inactive),0.931,-0.168
C=CCC(OC(C)=O)[C@@H]1[C@@H](N(Cc2cccc3ccccc23)C(=O)Cc2ccc(F)cc2)c2cc(OCCCO)ccc2N1C(=O)Cc1ccc2ccccc2c1 (stereo not given in full),0.677,-0.399,0.607,0.853,-0.538,1.72,0.38 (inactive),-0.0877,-0.24,0.775 (inactive),0.549,0.595 (inactive),0.295 (inactive),-0.373 (inactive),0.195 (inactive),0.0764 (inactive),-0.283 (inactive),0.4 (inactive),-1.29,-0.0332
C=CCC(OC(C)=O)[C@@H]1[C@@H](N(Cc2ccc(-c3ccccc3)cc2)C(=O)c2ccc(-c3ccccc3)cc2)c2cc(OCCCO)ccc2N1C(=O)Cc1ccc(OC)cc1 (stereo not given in full),-0.111,0.6,0.551,-0.769,-0.904,0.424,-0.972 (inactive),-0.0615,-0.142,0.78 (inactive),-0.149,0.335 (inactive),0.108 (inactive),-0.979 (inactive),0.0429 (inactive),-1.14 (inactive),-0.0223 (inactive),0.185 (inactive),0.202,-0.0596
COc1ccc([Si](C)(C)[C@@H]2[C@@H](CCO)O[C@]3(C(=O)N(Cc4ccc(NC(=O)[C@H](C)O)cc4)c4ccccc43)[C@H]2C)cc1,-2.45,1.63,-2.43,-2.97,-2.49,-1.84,0.492 (inactive),-1.12,-0.492,-2.95 (inactive),-1.84,-0.177 (inactive),-6.71 (inactive),-1.07 (inactive),-0.717 (inactive),3.7 (inactive),1.26 (inactive),0.335 (inactive),-5.69,-0.0497
CC(=O)NCCCC[C@@H]1NC(=O)[C@H]2C[C@@H](C(=O)NCCCCCCN(C)C)[C@@H](c3ccc(O)cc3)N2C1=O,-0.345,1.03,-1.23,-0.327,-0.551,-0.755,0.154 (inactive),0.669,0.116,-1.27 (inactive),-0.666,-0.191 (inactive),-1.56 (inactive),-0.231 (inactive),-0.0059 (inactive),-0.0236 (inactive),-1.04 (inactive),-1.53 (inactive),-1.28,0.217
N#Cc1ccc(NN2C(C(O)c3ccc(I)cc3)C=CC3C(=O)N(c4ccccc4)C(=O)C32)cc1 (stereo not given),-0.668,-0.392,0.0254,-1.03,-0.251,-0.895,0.641 (inactive),-0.586,-0.263,-0.383 (inactive),-1.59,0.179 (inactive),-1.34 (inactive),-0.165 (inactive),0.944 (inactive),0.62 (inactive),-0.904 (inactive),-0.397 (inactive),-0.328,-0.256
O=C(NCc1ccccc1)c1ccc(Br)cc1[N+](=O)[O-],-0.787,0.0153,0.0565,-0.0086,0.287,-0.0457,0.346 (inactive),-0.745,0.189,0.0828 (inactive),0.0759,-2.42 (inactive),0.0636 (inactive),-1.37 (inactive),-0.131 (inactive),-0.465 (inactive),0.986 (inactive),-0.411 (inactive),-0.447,-0.127
CCc1cccc(NC(=O)O[C@H]2[C@H](OC(=O)Nc3ccccc3)[C@@H](OC(=O)Nc3ccccc3)[C@@H](OC)O[C@@H]2CO)c1,-2.42,1.1,-4.04,-3.01,-4.29,-0.501,0.963 (inactive),-1.21,-1.53,-4.14 (inactive),-2.9,0.28 (inactive),-5.58 (inactive),0.189 (inactive),0.497 (inactive),2.4 (inactive),1.47 (inactive),0.711 (inactive),-4.86,0.0153
CCOC(=O)C1=CC[C@@H](c2ccccc2)N(S(=O)(=O)c2ccc(C)cc2)[C@H]1C,-1.54,-0.956,-1.21,-1.6,-1.77,3.96,0.775 (inactive),-0.198,-1.22,0.0723 (inactive),0.302,1.11 (inactive),-0.209 (inactive),-1.18 (inactive),-0.0601 (inactive),1.43 (inactive),-0.472 (inactive),-0.4 (inactive),-0.875,0.0512
COc1ccc(CCN2C(=O)[C@@]3(c4ccc([N+](=O)[O-])cc4)CC(=O)N(CC45CC6CC(CC(C6)C4)C5)[C@@H]3c3ccc(CO)cc32)cc1,1.44,0.0861,0.71,0.0097,-0.346,0.0982,0.0691 (inactive),-0.0825,0.997,0.616 (inactive),0.214,-0.12 (inactive),0.954 (inactive),-25.3 (active),0.298 (inactive),-0.16 (inactive),0.307 (inactive),0.241 (inactive),0.325,0.0325
C[C@]1(C(=O)NCCN2CCOCC2)c2ccccc2C(=O)N(Cc2ccccc2)[C@H]1c1ccc(CO)cc1,0.665,-0.337,-0.289,0.763,-1.71,1.58,-0.782 (inactive),-0.0116,-0.225,0.583 (inactive),0.702,-0.46 (inactive),0.402 (inactive),1 (inactive),0.662 (inactive),1.2 (inactive),0.223 (inactive),0.134 (inactive),0.85,0.144
COc1ccc([Si](C)(C)[C@@H]2[C@@H](CCO)O[C@]3(C(=O)N(Cc4ccccc4)c4ccccc43)[C@H]2C)cc1,-0.617,0.725,-0.495,-1.22,-2.05,2.34,0.358 (inactive),-0.181,0.849,-1.69 (inactive),-1,0.212 (inactive),-0.604 (inactive),0.825 (inactive),0.13 (inactive),0.347 (inactive),0.916 (inactive),-0.326 (inactive),-0.372,-0.232
CC(=O)NCCCC[C@@H]1NC(=O)[C@H]2C[C@@H](C(=O)NCCCCCCN(C)C)[C@@H](c3cccc(OCCO)c3)N2C1=O,0.214,0.509,0.344,0.27,0.079,-0.0861,-0.308 (inactive),-0.125,-0.376,-0.739 (inactive),-0.526,-1.16 (inactive),-0.143 (inactive),-0.0259 (inactive),0.42 (inactive),-0.0243 (inactive),0.617 (inactive),-0.197 (inactive),-0.696,-0.0067
